Results on 24 molecules are retold here after PubChem BioAssay (Tox21).

A short description of test [1]: qHTS assay for small molecule agonists of the p53 signaling pathway (AID 651631; calls by dose curve; also: nearly all actives have a fitted effect of over 15% in size; also: potency is read from the fitted curve at half-maximal effect). Put shortly:
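Quantitative high-throughput format: 4,000 p53RE-bla HCT-116 cells/well, 5 h pre-incubation, 16 h compound exposure at 37 °C, 2 h room-temperature substrate step, fluorescence intensity measured.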

A short description of test [2]: qHTS assay for small molecules that induce genotoxicity in human embryonic kidney cells expressing luciferase-tagged ATAD5 (AID 651632). Also: nearly all actives have a fitted effect of over 15% in size. In outline: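 Luminescent reporter readout, HEK293T ATAD5-luc line: 16 hr drug exposure (37C, 5% CO2) followed by Amplite, 30 min RT.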
Test [3] is described as follows: qHTS assay for small molecule agonists of the p53 signaling pathway - cell viability (AID 651633; calls by dose curve; also: nearly all actives have a fitted effect of over 30% in size; also: potency is read from the fitted curve at half-maximal effect;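 as to activity change, negative = cytotoxicity: p53RE-bla HCT reporter cells with a stable beta-lactamase p53 reporter; series mostly up to about 83 µM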). Put shortly: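 p53RE-bla cells, seeded at 4,000 per well and rested 5 h at 37 C/5% CO2, received compounds in DMSO for 16 h at 37 C. CellTiter-Glo was then added, and luminescence was read after 30 min at room temperature to gauge cytotoxicity.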
Test [4] in a line: qHTS assay for small molecules that induce genotoxicity in human embryonic kidney cells expressing luciferase-tagged ATAD5 - cell viability (AID 651634; calls by dose curve; also: nearly all actives have a fitted effect of over 25% in size). In outline: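 Viability read: CellTiter-Fluor fluorescence, 30 min at 37C. Cells: HEK293T, luciferase-tagged ATAD5. Exposure: 15.5 hr, 37C, 5% CO2, compound or DMSO vehicle.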
(qHTS replaces the single test concentration by a dilution series.)

Test [5] can be described thus: qHTS assay for small molecule disruptors of the mitochondrial membrane potential - cell viability (AID 720634; calls by dose curve; also: nearly all actives have a fitted effect of over 20% in size; also: potency is read from the fitted curve at half-maximal effect;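 as to activity change, negative = cytotoxicity: human HepG2 liver cancer cells; series mostly up to about 83 µM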). In outline: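 HepG2, 1 hr compound, 37 C. ATP luminescence via CellTiter-Glo, 30 min RT, same well as m-MPI.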
A short description of test [6]: qHTS assay for small molecule disruptors of the mitochondrial membrane potential (AID 720635). Also: potency is read from the fitted curve at half-maximal effect. Put shortly:
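HepG2 cells (2,000/well) attached overnight at 37C, then took compound for 1 hr at 37C, 5% CO2. Mito-MPS dye was added for 30 min; fluorescence was read at 490/535 nm (monomers) and 540/590 nm (aggregates).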

A short description of test [7]: qHTS assay to test for compound auto fluorescence at 590 nm (red) in HepG2 cells (AID 720674). Put shortly: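 Compound auto-fluorescence is scored relative to Rose Bengal sodium, measured at 540/590 nm in live HepG2 cultures after 1 hr compound contact (37 C, 5% CO2).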
The nature of test [8]: qHTS assay to test for compound auto fluorescence at 460 nm (blue) in HEK293 cells (AID 720678). Put shortly: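 Blue read-out at excitation 405 nm and emission 460 nm follows overnight compound exposure of HEK293 cells at 37C in 5% CO2. Activity is given as auto fluorescence equivalency to triamterene.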
A short description of test [9]: qHTS assay to test for compound auto fluorescence at 590 nm (red) in HEK293 cells (AID 720679). In outline: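 Red channel, Ex/Em 540/590nm; signal expressed as equivalency to Rose Bengal sodium. HEK293, 2,000 cells/well, 10% dialyzed FBS; 23 nL compound pinned after 4-5 hr attachment; overnight 37C/5% CO2 before reading.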
The nature of test [10]: qHTS assay to test for compound auto fluorescence at 535 nm (green) in HepG2 cells (AID 720675).

Where “and” joins values, the source holds several entries; their conditions need not be identical. Identical values can stand only once. A number with no mark means an inactive call. Inconclusive results are not listed. Calls of active or inactive are those of the source. Unless noted, calls follow the shape of the dose curve; as a rule, active = well fitted curve in the direction sought with a large enough effect in the repeat runs; inconclusive = weak or mixed curves; inactive = no such curve, though single readings can be large; an effect the other way counts as inactive or inconclusive.
% is scaled to controls: 0 for no effect and ±100 for the full control effect.

On to `COc1nc(C)nc(NC(=O)NS(=O)(=O)c2ccccc2Cl)n1`, for which the Potency result in test [1], in test [2], in test [3], in test [4], in [5] and in test [6] was “inactive” throughout. Further, the Potency entry in test [8] is “inactive”. In addition, the molecule was called inactive in test [7] and in [9].
Turning to `O=C1C(Cl)=C(Cl)C(=O)C(Cl)=C1Cl`, the Potency in [1] is 30.5 µM (active) and 6.11 µM (active); in test [3], 19.3 µM (active) and 21.7 µM (active); in [5], 30.5 µM (active) and 27.3 µM (active); in [6], 8.6 µM (active) and 8.63 µM (active). Besides, the Potency entry in test [2], in test [4] and in [8] was “inactive” in each case. In addition, the molecule was called inactive in [9].
Turning to `CN/C(=N\[N+](=O)[O-])NCc1cnc(Cl)s1`, the Potency entry in [1], in [2], in test [3], in test [4], in test [5] and in test [10] was “inactive” each time. Also, in [8], the Potency entry was “inactive”. In addition, the molecule was called inactive in test [7] and in [9].
Turning to `Clc1ccc(C2(Cn3cncn3)OCCO2)c(Cl)c1`, the Potency result in test [1], in test [2], in [3], in test [4], in [5] and in test [6] was “inactive” in each case. Also, the Potency result in test [8] was “inactive”. Further, the result in [7] and in test [9] was inactive.
For `CC(C)Br`, the Potency result in test [1], in test [2], in test [3], in [4], in [5] and in [10] was “inactive” throughout. Moreover, in test [8], the Potency result was “inactive”. For the same molecule, the call in test [7] and in test [9] was inactive.
Turning to `CC(C)(C)c1ccc(OP(=O)(Oc2ccccc2)Oc2ccccc2)cc1`, the Potency result in [1], in [2], in [3], in test [4], in test [10] and in test [8] was “inactive” each time. Further, in test [6], the Potency is 9.75 µM (active). Also, the molecule was called inactive in test [7] and in [9].
In the case of `CCCCC/C=C\C/C=C\C/C=C\C/C=C\CCCC(=O)NCC(=O)O`, the activation is -5.49% [at 8.3 µM] in test [1] and -2.3% [at 8.08 µM] in test [2]. The activity change, negative = cytotoxicity is -17.5% [at 8.08 µM] in test [3] and -7.39% [at 8.08 µM] in [5]. For the same molecule, the activity, negative = cytotoxicity in test [4] was 5.25% [at 8.08 µM]. The fluorescence, relative to Rose Bengal in test [7] is -0.484% [at 3.72 µM]. In addition, the fluorescence, % of fluorescein control in [10] was 0.165% [at 3.72 µM]. In addition, the fluorescence, % of triamterene in test [8] is -0.0359% [at 3.72 µM]. Moreover, in test [9], the fluorescence, % of fluorescent control is 0.123% [at 3.72 µM].
As for `N#CCCl`, the Potency result in test [1], in test [2], in test [3], in [4], in test [5] and in [6] was “inactive” each time. For the same molecule, the Potency entry in test [10] and in test [8] was “inactive” each time. The result in test [7] and in [9] was inactive.
Turning to `COC(=O)c1ccccc1S(=O)(=O)NC(=O)Nc1nc(C)nc(OC)n1`, the Potency result in test [1], in test [2], in [3], in test [4], in [5] and in [10] was “inactive” each time. For the same molecule, the Potency entry in [8] is “inactive”. Also, in [9], the result was inactive.
For `CCOP(=O)(OCC)Oc1cc(C)nc(C(C)C)n1`, the Potency entry in test [1], in test [2], in test [3], in [4], in [5] and in test [6] was “inactive” in each case. Besides, the Potency entry in test [8] was “inactive”. Further, the molecule was called inactive in test [7] and in test [9].
Regarding `O=[N+]([O-])c1ccc(Cl)c(Cl)c1Cl`, the Potency entry in test [1], in [2], in test [3], in test [4], in test [5] and in test [10] was “inactive” in each case. The Potency entry in test [8] is “inactive”. Further, the molecule was called inactive in test [7] and in [9].
In the case of `COc1ccc2c(c1OC)C(=O)O[C@@H]2[C@H]1c2cc3c(cc2CCN1C)OCO3`, the Potency result in test [1], in [2], in test [3], in test [4], in test [5] and in [10] was “inactive” throughout. Further, in test [8], the Potency result was “inactive”. Further, the molecule was called inactive in [9].
For the molecule `Nc1cc(Cl)ccc1Cl`, the Potency result in test [1], in [2], in test [3], in [4], in [5] and in test [10] was “inactive” in each case. Moreover, in test [8], the Potency result is “inactive”. The outcome in test [7] and in test [9] was inactive.
In the case of `CN1[C@@H]2CC[C@H]1CC(O)C2` (stereo not given in full), the Potency result in [1], in [2], in test [3], in [4], in test [5] and in [6] was “inactive” each time. In addition, the Potency result in test [10] and in [8] was “inactive” throughout. Moreover, the result in [7] and in test [9] was inactive.
Take `C=CC(=C)C`: the Potency result in test [1], in [2], in test [3], in test [4], in test [5] and in test [10] was “inactive” each time. In addition, the Potency result in test [8] was “inactive”. Further, the molecule was called inactive in test [9].
Consider `CCN(CC)CCN1C(=O)CN=C(c2ccccc2F)c2cc(Cl)ccc21`, for which the Potency entry in test [1], in [2], in test [3], in test [5], in [10] and in test [8] was “inactive” in each case. Also, the molecule was classed as inactive in [7] and in [9].
On to `CCOC(=O)CCN(SN(C)C(=O)Oc1cccc2c1OC(C)(C)C2)C(C)C`, for which the Potency entry in test [1], in [2], in test [3], in test [4] and in test [8] was “inactive” in each case. Moreover, the call in test [7] and in test [9] was inactive.
As for `Oc1ccc(Cl)c(Cl)c1`, the Potency result in [1], in [2], in test [10] and in test [8] was “inactive” in each case. The Potency in test [6] was 6.75 µM (active). For the same molecule, the outcome in test [9] was inactive.
As to `CCC1COC(Cn2cncn2)(c2ccc(Cl)cc2Cl)O1` (stereo not given), the Potency result in test [1], in [2], in test [4], in test [5], in test [10] and in [8] was “inactive” in each case. In addition, the molecule was called inactive in test [9].
For the molecule `CCN(CC)Cc1nccn1-c1ccc([N+](=O)[O-])cc1C(=O)c1ccccc1Cl`, the Potency entry in [1], in test [2], in test [4], in [5], in test [6] and in [8] was “inactive” throughout. Besides, the outcome in test [7] and in test [9] was inactive.
With `N#Cc1ccc(N(CC(N)=O)CC(F)(F)F)cc1C(F)(F)F`, the Potency entry in test [1], in [2], in test [3], in test [5], in test [10] and in test [8] was “inactive” in each case. Also, the outcome in test [7] and in test [9] was inactive.
Consider `O=C1C2(Cl)C3(Cl)C4(Cl)C(Cl)(Cl)C5(Cl)C3(Cl)C1(Cl)C5(Cl)C24Cl` (stereo not given), for which the Potency in test [1] is 60.1 µM (active); in [5], 1.9 µM (active); in test [6] it was 536 nM (active) and 585 nM (active). For the same molecule, the Potency result in test [2] and in [8] was “inactive” throughout. Besides, the outcome in test [7] and in test [9] was inactive.
As for `C[C@H]1[C@H](c2ccc(Cl)cc2)SC(=O)N1C(=O)NC1CCCCC1`, the Potency entry in test [1], in test [2], in test [3], in test [10] and in [8] was “inactive” each time. Moreover, the Potency in test [6] was 15.4 µM (active). The molecule was classed as inactive in test [7] and in test [9].
With `Nc1nc(N)nc(Cl)n1`, the Potency entry in test [1], in [2], in test [3], in [5], in test [6] and in test [10] was “inactive” in each case. Further, the Potency result in test [8] is “inactive”. In addition, the outcome in test [9] was inactive.
